Several values for one entry are separate records, joined by “and”; a condition that tells them apart may be missing. Identical values can stand only once. The panel holds about 83,000 compounds, 20% with a hit somewhere; the sample as a whole holds those more often.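 For each line, cells grew in 96-well plates with the test compound present at a single concentration for 48 hours.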 Unmarked numbers belong to inactive results. Activity calls are given as the source filed them. How the source made its calls: active means growth percent below 10; inactive means the rest.

Test systems include NCI-H23 lung; NCI-H226 lung; NCI-H322M lung; HOP-62 NSCLC; NCI-H460 lung; HOP-92 NSCLC; NCI-H522 lung; A549/ATCC NSCLC; 786-0 renal; COLO 205 colon.
Common to all, as to assay: NCI-60 one-dose screen, 48 h (100 = growth as untreated, 0 = no growth, -100 = all killed)
Common to all, as to settings: 10 µM unless noted

As for `O=C(N/N=C/c1ccc(Br)o1)c1[nH]c2ccc(Br)cc2c1-c1ccccc1`, the growth is -37% (active) in the assay on NCI-H23 lung; -42.6% (active) in the assay on NCI-H226 lung; 15% with NCI-H322M lung; -28.6% (active) in the assay with HOP-62 NSCLC; -63% (active) in the assay with NCI-H460 lung; -4.09% (active) in the assay on HOP-92 NSCLC. The growth in the assay on NCI-H522 lung is -61.5% (active); with A549/ATCC NSCLC, -4.05% (active); in the assay with 786-0 renal it was -52.7% (active); in the assay with COLO 205 colon, -13.5% (active).

Regarding `O=C(c1ccc(O)cc1)C1[C@H](c2ccccc2Br)[C@@H](c2ccccc2)NC12C(=O)Nc1ccccc12` (stereo not given in full), the growth with NCI-H23 lung is 34.3%; in the assay on NCI-H226 lung it was 53.3%; with NCI-H322M lung, 61.6%; with HOP-62 NSCLC it was 59.8%; in the assay on NCI-H460 lung, 33.1%; in the assay with HOP-92 NSCLC it was 38.8%. Moreover, the growth in the assay with NCI-H522 lung is -21.1% (active); with A549/ATCC NSCLC, 22.9%; with 786-0 renal it was 28.8%; with COLO 205 colon it was 28%.

As for `Cc1cccc(NCC(=O)N2CCN(c3ncnc4c3cnn4-c3ccccc3)CC2)c1`, the growth is 58.4% in the assay with NCI-H23 lung; 54.5% with NCI-H226 lung; 69.3% in the assay with NCI-H322M lung; 67.4% in the assay with HOP-62 NSCLC; 65% in the assay with NCI-H460 lung; 50.6% in the assay on HOP-92 NSCLC. For the same molecule, the growth in the assay with NCI-H522 lung was -6.93% (active); with A549/ATCC NSCLC, 65.3%; in the assay with 786-0 renal, 80.8%; with COLO 205 colon, 97.4%.

Take `COc1ccc2[nH]c(=O)c(CSc3ccccc3Nc3nccc(-c4ccc(C(F)(F)F)cc4)n3)cc2c1`: the growth was 30.7% with NCI-H23 lung; 18.7% in the assay with NCI-H226 lung; 67.4% in the assay with NCI-H322M lung; 53.6% in the assay with HOP-62 NSCLC; 17.4% in the assay on NCI-H460 lung; 26.7% in the assay on HOP-92 NSCLC. Also, the growth in the assay on NCI-H522 lung was 0.553% (active); in the assay on A549/ATCC NSCLC, 18.5%; in the assay on 786-0 renal it was -4.97% (active); in the assay on COLO 205 colon, 27.8%.

`COc1ccc(N=Nc2c(N)nn3c(N)c(C#N)c(-c4ccc(F)cc4)nc23)cc1`: the growth is 39.7% with NCI-H23 lung; 55% in the assay with NCI-H226 lung; 77% with NCI-H322M lung; 59.6% in the assay with HOP-62 NSCLC; 61.1% with NCI-H460 lung; -3.02% (active) with HOP-92 NSCLC. Moreover, the growth in the assay on NCI-H522 lung was 40.7%; with A549/ATCC NSCLC, 86.8%; with 786-0 renal it was 32%; with COLO 205 colon it was 105%.

Take `COc1ccc(-c2cc(-c3cc(C(C)C)c(O)cc3C)nn2-c2ccc(S(N)(=O)=O)cc2)cc1`: the growth in the assay with NCI-H23 lung is 41.5%; in the assay with NCI-H226 lung, 78.6%; with NCI-H322M lung, 72.3%; in the assay on HOP-62 NSCLC it was 51.5%; with NCI-H460 lung it was 33.8%; in the assay on HOP-92 NSCLC, 45.4%. Moreover, the growth in the assay with NCI-H522 lung is 6.99% (active); with A549/ATCC NSCLC, 40.4%; in the assay with 786-0 renal, 25.5%; with COLO 205 colon, 122%.

As for `COc1ccc(N=Nc2c(N)nn3c(-c4ccc(F)cc4)ccnc23)cc1`, the growth with NCI-H23 lung was 43.7%; with NCI-H226 lung it was 87.8%; with NCI-H322M lung, 84.3%; with HOP-62 NSCLC, 34.6%; in the assay with NCI-H460 lung, 64.7%; in the assay with HOP-92 NSCLC it was 100%. For the same molecule, the growth in the assay on NCI-H522 lung was 86.5%; with A549/ATCC NSCLC, 43%; in the assay on 786-0 renal, 92.3%; with COLO 205 colon, 94.4%.

As for `O=C1CCC(N2C(=O)c3cccc(NCCOCCOCCOCCC(=O)NCCCC(=O)NC(c4ccc5c(c4)OCO5)c4cc(Cl)c5cccnc5c4O)c3C2=O)C(=O)C1` (stereo not given), the growth in the assay on NCI-H23 lung is 45.1%; with NCI-H226 lung it was 45%; in the assay with NCI-H322M lung, 39.5%; in the assay on HOP-62 NSCLC, 34.3%; with NCI-H460 lung it was 26.6%; in the assay on HOP-92 NSCLC it was 13.7%. Moreover, the growth in the assay on NCI-H522 lung is 6.82% (active); in the assay on A549/ATCC NSCLC, 88.3%; with 786-0 renal, 70.8%; in the assay on COLO 205 colon, 24.5%.

Regarding `CSc1ccc(OCc2nc3ccccc3n2-c2cccc(NS(C)(=O)=O)c2)cc1`, the growth is 92.3% and 81.1% in the assay with NCI-H23 lung; 100% and 88.1% in the assay on NCI-H226 lung; 106% and 105% with NCI-H322M lung; 114% and 75.1% in the assay on HOP-62 NSCLC; 114% and 73.3% in the assay with NCI-H460 lung; 80.1% and 93.1% with HOP-92 NSCLC. Besides, the growth with NCI-H522 lung is 105% and 96.7%; in the assay on A549/ATCC NSCLC it was 104% and 87.1%; in the assay on 786-0 renal, 114% and 97.3%; in the assay on COLO 205 colon, 120% and 91.4%.

On to `O=C(Nc1ccc(-c2ccc3c(c2)NC(=O)/C3=C\c2ccc[nH]2)cc1)Nc1ccc(Cl)c(Cl)c1`, for which the growth in the assay on NCI-H23 lung is 37.8%; in the assay with NCI-H226 lung, 78.1%; in the assay with NCI-H322M lung, 73.4%; in the assay on HOP-62 NSCLC it was 61.9%; in the assay on NCI-H460 lung, 17.4%; with HOP-92 NSCLC, 88.5%. Moreover, the growth was 63% in the assay on NCI-H522 lung, 62% in the assay on A549/ATCC NSCLC, 35.9% in the assay on 786-0 renal and 58% in the assay on COLO 205 colon.

As for `COc1ccc2[nH]cc(-c3cc(N)n4nc(-c5c[nH]c6ccccc56)cc4n3)c2c1`, the growth in the assay on NCI-H23 lung is -12.1% (active); with NCI-H226 lung it was 74.5%; in the assay with NCI-H322M lung, 18.3%; in the assay with HOP-62 NSCLC, -45.2% (active); with NCI-H460 lung, -22.8% (active); in the assay with HOP-92 NSCLC, -1.68% (active). For the same molecule, the growth in the assay on NCI-H522 lung was -65.3% (active); in the assay on A549/ATCC NSCLC, 1.46% (active); with 786-0 renal, -88.3% (active); with COLO 205 colon, -82.5% (active).

Regarding `COc1ccc2[nH]c(=O)c(CSc3ccccc3Nc3nccc(-c4ccc5c(c4)OCO5)n3)cc2c1`, the growth was 94.9% in the assay with NCI-H23 lung; 76.1% in the assay with NCI-H226 lung; 92.5% in the assay on NCI-H322M lung; 94.1% in the assay on HOP-62 NSCLC; 83.5% with NCI-H460 lung; 90.3% in the assay on HOP-92 NSCLC. Further, the growth in the assay with NCI-H522 lung is 66.1%; in the assay on A549/ATCC NSCLC it was 76.3%; in the assay on 786-0 renal, 90.1%; with COLO 205 colon it was 101%.

As to `N#Cc1c(-c2ccc(F)cc2)nc(SCc2ccccc2)nc1N1CCNCC1`, the growth with NCI-H23 lung is -90.5% (active); with NCI-H226 lung, -58.8% (active); with NCI-H322M lung, -53.7% (active); with HOP-62 NSCLC, -78.8% (active); in the assay with NCI-H460 lung, -85.5% (active); in the assay on HOP-92 NSCLC, -92.2% (active). Besides, the growth in the assay on NCI-H522 lung is -81.6% (active); with A549/ATCC NSCLC, -90.9% (active); in the assay with 786-0 renal, -94% (active); in the assay with COLO 205 colon, -66% (active).
